Test [1] is described as follows: inhibitors of TNFa-induced NFkB p65 translocation, primary screen, imaging, HUVEC, MLSMR starter and 10KST1 sets (AID 438;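 active means inhibition above 20% together with a positive visual image hit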;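 further: compound added about 3h40 before a 20 min TNFalpha stimulation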;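 on inhibition: signal is the nuclear over cytoplasmic p65 intensity ratio per well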). Particulars: HUVEC TNFa-induced p65 nuclear translocation; cell count: measured here: nuclei count (cytotoxicity indicator), at 2.08 µM; inhibition: at 2 µM, stronger effect = higher value, 0% TNFa-plus-vehicle, 100% no-TNFa wells.
Test [2] is described as follows: reduction of polyQ htt aggregates in cells – imaging, exon1htt(103Q)mCFP cells, high-content imaging, primary screen (AID 483;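 active means visual image review flags a hit and inhibition of aggregation exceeds 20%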;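 further: compound exposure lasted 3 days before fixation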;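 on nuclei count: percent of the per-plate median nuclei count of sample wells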). Particulars: exon1htt(103Q)mCFP cell line, aggregate imaging, at 2 µM; inhibition of aggregation: stronger effect = higher value; nuclei count: measured here: cell count, toxicity.
Test [3] in a line: endothelial E-selectin expression blockers – imaging, HUVEC, immunofluorescence, MLSMR starter and 10KST1 sets, primary screen (AID 487;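 active means visually confirmed hit in the image check and inhibition above 20%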;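 on inhibition: signal is fraction of cell area covered by stained E-selectin grains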;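 on nuclei count: 100% = median nuclei count of all wells on the same plate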). Particulars: HUVEC TNFalpha-induced E-selectin immunofluorescence imaging, at 2 µM; inhibition: stronger effect = higher value; nuclei count: measured here: cell number, toxicity.
Test [4] deals with Voltage-gated potassium channel subunit beta-2 (Rattus norvegicus) (UniProt P62483). Briefly: inhibitors of rat Kvbeta2 reductase activity – biochemical, NADPH fluorescence, primary screen (AID 622;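 active means fluorescence slope higher than the sample average by over 3 SD, cut at about -0.22 in these data, passing the limit was not always enough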;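 further: slope of raw intensity against log time taken from 70 to 1610 s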). Particulars: recombinant KvBeta, 4-cyanobenzaldehyde reduction, at 10 µM, stronger effect = higher value.
Chain of Voltage-gated potassium channel subunit beta-2 (Rattus norvegicus) (P62483 whole entry, looked up): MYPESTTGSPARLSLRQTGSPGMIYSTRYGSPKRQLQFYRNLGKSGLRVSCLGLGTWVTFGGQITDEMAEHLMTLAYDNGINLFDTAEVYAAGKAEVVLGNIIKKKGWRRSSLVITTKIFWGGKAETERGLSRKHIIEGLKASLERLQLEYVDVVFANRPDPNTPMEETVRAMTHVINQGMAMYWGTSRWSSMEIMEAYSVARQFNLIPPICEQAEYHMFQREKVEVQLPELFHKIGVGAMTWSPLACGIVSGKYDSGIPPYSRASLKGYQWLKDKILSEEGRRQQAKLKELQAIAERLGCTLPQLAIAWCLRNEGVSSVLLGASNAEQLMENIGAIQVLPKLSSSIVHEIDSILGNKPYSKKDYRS
Test [5] shares this target. Briefly: enhancers of rat Kvbeta2 NADPH turnover – biochemical, NADPH fluorescence, primary screen (AID 623;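 active means NADPH fluorescence slope more negative than the mean of all samples by about 3 SD, 99.7% confidence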;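 further: fluorescence intensity change per second fitted from 20 to 320 s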). Particulars: Recombinant KvBeta, NADPH fluorescence decrease slope, 10 min; at 10 µM; stronger effect = lower value.
The target of test [6] is Alpha-2C adrenergic receptor (Homo sapiens) (UniProt P18825). Briefly: compounds altering alpha2C-coupled GIRK flux – cell-based, HEK293 alpha2C/GIRK1/2, thallium flux, primary screen (AID 624;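 active means fluorescence slope after compound addition differing from the mean of all screened samples at 99.7% confidence, in either direction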;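 further: slope of fluorescence ratio to pre-addition baseline per second over 15 to 24 s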). Particulars: thallium flux BTC fluorescence, at 10 µM, actives lie on both sides.
Chain of Alpha-2C adrenergic receptor (Homo sapiens) (P18825 whole entry, looked up): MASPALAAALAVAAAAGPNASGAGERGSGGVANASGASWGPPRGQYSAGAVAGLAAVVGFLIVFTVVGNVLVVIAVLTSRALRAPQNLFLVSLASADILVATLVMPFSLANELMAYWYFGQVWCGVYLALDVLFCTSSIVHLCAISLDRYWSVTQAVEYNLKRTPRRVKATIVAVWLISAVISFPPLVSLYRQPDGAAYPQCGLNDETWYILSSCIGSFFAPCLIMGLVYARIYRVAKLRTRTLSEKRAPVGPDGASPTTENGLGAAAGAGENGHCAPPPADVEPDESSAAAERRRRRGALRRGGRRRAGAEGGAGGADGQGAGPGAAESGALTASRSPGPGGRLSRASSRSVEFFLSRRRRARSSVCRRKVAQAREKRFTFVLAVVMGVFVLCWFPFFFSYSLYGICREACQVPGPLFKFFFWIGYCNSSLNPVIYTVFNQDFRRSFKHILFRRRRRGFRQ
Test [7] is described as follows: blockers of RIG-like receptor reporter activation – cell-based, Sendai virus stimulus, luciferase, 10K MLSCN set, TLR/RLR signaling modifier project, primary screen (AID 602276;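 active means inhibition at or above 50% at 10 µM; inactive means inhibition below 50%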;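 further: firefly luciferase from ISG56 promoter only with Renilla not read in this screen; 0% = Sendai virus plus DMSO and 100% = medium plus DMSO without virus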). Particulars: HEK293 RL24 IRF3 luciferase reporter, at 10 µM, stronger effect = higher value.
A short description of test [8]: TLR3 IRF3 reporter activation blockers – cell-based, poly I:C stimulus, luciferase, 10K MLSCN set, primary screen (AID 602277). Particulars: HEK293-TLR3 RL24 IRF3 luciferase reporter, at 10 µM, stronger effect = higher value.

Activity calls are given as the source filed them.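 How the source made its calls, unless noted: active means inhibition of the reporter signal at or above 50%; inactive means inhibition below 50%.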

Regarding `COCCNC(=O)c1cc(-c2cccs2)on1`, the cell count in test [1] was determined as 793. Also, the inhibition was -4% (inactive) in test [1], -46.8% (inactive) in test [3], -27.2% (inactive) in test [7] and -253% (inactive) in test [8]. Further, in test [2], the inhibition of aggregation was -19.1% (inactive). In addition, the figures for the nuclei count in test [2] and in test [3] were 116% and 126%, respectively. In addition, the fluorescence slope in test [4] was -0.587 (inactive). Also, the NADPH fluorescence slope in test [5] was 6.5e-06 (inactive). In test [6], the slope was 0.00598 (inactive).
As to `COc1ccc2nc3oc(C(=O)N4CCCCC4)cc3cc2c1`, the cell count in test [1] was found to be 194. In addition, the inhibition in test [1] was 1.8% (inactive); in test [3], -13.7% (inactive); in test [7] it was -36.8% (inactive); in test [8] it was -132% (inactive). In addition, the inhibition of aggregation in test [2] was -10.4% (inactive). Moreover, the nuclei count in test [2] turned out to be 105%; in test [3], 112%. The fluorescence slope in test [4] was -0.0908 (inactive). Also, the NADPH fluorescence slope in test [5] was -2.5e-05 (inactive). The slope in test [6] is 0.00338 (inactive).
For the compound `CCOc1ccc(C(=O)N2CCN(c3ccccc3)CC2)cc1OCC`, the cell count in test [1] is 196. The inhibition in test [1] was -16.9% (inactive); in test [3], -17.5% (inactive); in test [7] it was 16% (inactive); in test [8], 9.44% (inactive). For the same compound, in test [2], the inhibition of aggregation was 20.3% (inactive). The nuclei count in test [2] came out at 97.1%; in test [3], 100%. Also, in test [4], the fluorescence slope is -0.561 (inactive). Besides, in test [5], the NADPH fluorescence slope was 9.3e-05 (inactive). For the same compound, the slope in test [6] was 0.00618 (inactive).
For `O=C(Nc1ccc(N2C(=O)C3C4C=CC(C4)C3C2=O)cc1)Nc1nncs1` (centres undefined), in test [1], the cell count was 668. The inhibition in test [1] was -9.8% (inactive); in test [3] it was -77.5% (inactive); in test [7] it was 2.97% (inactive); in test [8] it was -2% (inactive). In test [2], the inhibition of aggregation is 4.9% (inactive). Also, the nuclei count in test [2] was found to be 92%; in test [3], 125%. Further, the fluorescence slope in test [4] is -0.579 (inactive). Further, the NADPH fluorescence slope in test [5] is 6.4e-08 (inactive). For the same compound, in test [6], the slope was 0.0068 (inactive).
`C=CCn1c(SCC(=O)Nc2ccccc2OC)nnc1-c1ccco1`: the cell count in test [1] was determined as 736. The inhibition in test [1] is 11% (inactive); in test [3], 0.9% (inactive); in test [7] it was 20.4% (inactive); in test [8], 22.4% (inactive). In test [2], the inhibition of aggregation was 1.8% (inactive). Further, the nuclei count worked out at 105% in test [2] and 120% in test [3]. For the same compound, the fluorescence slope in test [4] is -0.494 (inactive). Further, in test [5], the NADPH fluorescence slope is -5.8e-05 (inactive). Moreover, the slope in test [6] is 0.00624 (inactive).
Take `COc1ccccc1N1C(=O)c2ccccc2NC1c1ccncc1` (centres undefined): the cell count in test [1] worked out at 427. For the same compound, the inhibition in test [1] is 5.6% (inactive); in test [3] it was -456% (inactive); in test [7], -1.3% (inactive); in test [8], 5.74% (inactive). For the same compound, the inhibition of aggregation in test [2] is -20.4% (inactive). Besides, the nuclei count in test [2] stood at 103%; in test [3], 163%. The fluorescence slope in test [4] was -0.437 (inactive). For the same compound, the NADPH fluorescence slope in test [5] was -0.000349 (inactive). Besides, in test [6], the slope is 0.00578 (inactive).
Turning to `O=C(CN1C(=O)c2ccccc2S1(=O)=O)NCc1ccccc1Cl`, the cell count in test [1] is 698. The inhibition in test [1] was 4.2% (inactive); in test [3] it was -45.6% (inactive); in test [7], 9.36% (inactive); in test [8], 22.5% (inactive). Besides, the inhibition of aggregation in test [2] is 8.6% (inactive). Also, the results for the nuclei count in test [2] and in test [3] were 106% and 108%, respectively. Further, the fluorescence slope in test [4] was -0.599 (inactive). Besides, the NADPH fluorescence slope in test [5] is -1.3e-05 (inactive). Further, the slope in test [6] was 0.0066 (inactive).
On to `Cn1c(=O)c2ncn(CC(=O)NCCOc3ccc(C(C)(C)C)cc3)c2n(C)c1=O`, for which the cell count in test [1] amounted to 762. For the same compound, the inhibition was 2.2% (inactive) in test [1], -15.3% (inactive) in test [3], -12.6% (inactive) in test [7] and -14.5% (inactive) in test [8]. Besides, the inhibition of aggregation in test [2] is -9.8% (inactive). Moreover, the figures for the nuclei count in test [2] and in test [3] were 103% and 106%, respectively. Also, the fluorescence slope in test [4] was -0.582 (inactive). Moreover, in test [5], the NADPH fluorescence slope is -3.7e-05 (inactive). For the same compound, the slope in test [6] was 0.00671 (inactive).
`CC(C)CSc1nc2ccccc2n1CC(N)=O`: in test [1], the cell count came out at 314. Besides, the inhibition in test [1] was 3% (inactive); in test [3], 33.6% (inactive); in test [7] it was 13.3% (inactive); in test [8] it was 15.2% (inactive). For the same compound, in test [2], the inhibition of aggregation is -6.3% (inactive). Also, the figures for the nuclei count in test [2] and in test [3] were 109% and 107%, respectively. In test [4], the fluorescence slope is -0.362 (inactive). Further, in test [5], the NADPH fluorescence slope was -4.7e-05 (inactive). The slope in test [6] is 0.00549 (inactive).
`COc1ccc(-c2noc(-c3ccccc3C(=O)NCc3ccco3)n2)cc1`: the cell count in test [1] was 331. Besides, the inhibition is 9.3% (inactive) in test [1], -64.4% (inactive) in test [3], -8.85% (inactive) in test [7] and -39.1% (inactive) in test [8]. Further, in test [2], the inhibition of aggregation was -16.3% (inactive). The nuclei count in test [2] stood at 77.4%; in test [3], 99.2%. The fluorescence slope in test [4] was -0.592 (inactive). Besides, in test [5], the NADPH fluorescence slope was -4.7e-05 (inactive). Besides, the slope in test [6] is 0.00789 (inactive).
`Cn1c(=O)c2[nH]c(NCC3CCCO3)nc2n(-c2ccccc2)c1=O` (centres undefined): in test [1], the cell count stood at 359. Besides, the inhibition is -0.4% (inactive) in test [1], -80% (inactive) in test [3], 14% (inactive) in test [7] and 32.3% (inactive) in test [8]. For the same compound, the inhibition of aggregation in test [2] is -11.4% (inactive). In addition, the results for the nuclei count in test [2] and in test [3] were 108% and 116%, respectively. Moreover, the fluorescence slope in test [4] was -0.407 (inactive). In addition, the NADPH fluorescence slope in test [5] is -7.1e-05 (inactive). Further, the slope in test [6] was 0.00463 (inactive).
Regarding `COc1ccc(N2CCN(CCCNS(=O)(=O)c3c(C)noc3/C=C/N(C)C)CC2)cc1`, in test [1], the cell count is 561. In addition, the inhibition in test [1] is 8.7% (inactive); in test [3] it was -36.7% (inactive); in test [7] it was 3.23% (inactive); in test [8], 38.9% (inactive). For the same compound, the inhibition of aggregation in test [2] is -4.3% (inactive). The nuclei count worked out at 101% in test [2] and 73.9% in test [3]. In addition, the fluorescence slope in test [4] is -0.54 (inactive). Moreover, the NADPH fluorescence slope in test [5] was -6e-05 (inactive). Further, the slope in test [6] was 0.00583 (inactive).
With `CCCCOc1cc(=O)[nH]c(=O)[nH]1`, the cell count in test [1] stood at 379. Moreover, the inhibition is 11.7% (inactive) in test [1], 5.6% (inactive) in test [3], 10.4% (inactive) in test [7] and 8.55% (inactive) in test [8]. Further, the inhibition of aggregation in test [2] was 14.6% (inactive). Also, the nuclei count is 84.2% in test [2] and 89.2% in test [3]. Moreover, the fluorescence slope in test [4] was -0.383 (inactive). Besides, in test [5], the NADPH fluorescence slope was -5.2e-06 (inactive). For the same compound, the slope in test [6] is 0.00308 (inactive).
For the compound `Cc1ccc(-c2noc(CN3C(C)CCCC3C)n2)cc1` (centres undefined), in test [1], the cell count was 483. In addition, the inhibition in test [1] is 2.1% (inactive); in test [3] it was -26.4% (inactive); in test [7] it was 2.73% (inactive); in test [8] it was 0.396% (inactive). For the same compound, the inhibition of aggregation in test [2] is -5.2% (inactive). For the same compound, the results for the nuclei count in test [2] and in test [3] were 75.4% and 101%, respectively. Also, the fluorescence slope in test [4] was -0.531 (inactive). Further, in test [5], the NADPH fluorescence slope was -1.6e-05 (inactive). The slope in test [6] was 0.00754 (inactive).
